ATXN2 expr inh = inhibitors of ATXN2 expression; HEK-293 ATXN2-luciferase reporter, luminescence, 24 h; Potency, µM (series often up to 57 µM), inactives show at the highest dose activity change, negative = inhibition, usual class: inhibitors; 0.72% of 360,000 active; note: % is set by controls: 0 for no effect and ±100 for the full control effect; nearly all actives have a fitted effect of over 55% in size
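qHTS (up to 57 uM final) was run with 24 h compound exposure of reporter cells at 37 °C. Each well was multiplexed: SteadyGlo luminescence measured ATXN2-luciferase expression after a fluorogenic Gly-Phe-AFC viability readout (25 uM final).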
TGFb SMAD3 inh = TGF-b pathway inhibition; HepG2 CAGA-GFP TGF-b/SMAD3 reporter, GFP fluorescence, 18 h; TGF-beta stimulated, 500 pg/mL final; Potency, µM (titrated, usually from 46.1 µM), for inactives: top-dose activity, negative = inhibition, most hits filed as inhibitors; 1.2% of 410,000 active; AID 588855; note: % is set by controls: 0 for no effect and ±100 for the full control effect; nearly all actives have a fitted effect of over 65% in size
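HEPG2 CAGA-GFP reporter cells (1000/well, DMEM with 1% FBS) received compounds, then recombinant TGF-beta at 500 pg/mL final for 18 hours at 37 degrees C. Per-cell GFP summed per well was normalised to unstimulated and stimulated DMSO controls before curve fitting.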
S2 tox = reduces viability in counter-screen for ATXN expression inhibitors. S2 cells (HEK-293 line with an ATXN2-luciferase reporter) viability, CellTiter-Fluor protease fluorescence, 24 h. Potency, µM (titrated, usually from 56.7 µM), most hits filed as cytotoxic. 0.49% of 400,000 active; note: nearly all actives have a fitted effect of over 40% in size
GLP-1R inv ag = inverse agonists of human GLP-1 receptor; P43220; HEK293 GLP-1R CRE-luciferase, luminescence, 24 h; GLP-1R form is constitutively active; Potency, µM (top dose mostly 38.3 µM), inactives show at the top dose activity change, negative = inhibition, hits mostly inhibitors; 1.6% of 410,000 active; note: % is set by controls: 0 for no effect and ±100 for the full control effect; nearly all actives have a fitted effect of over 55% in size
Target sequence (P43220 whole entry, looked up): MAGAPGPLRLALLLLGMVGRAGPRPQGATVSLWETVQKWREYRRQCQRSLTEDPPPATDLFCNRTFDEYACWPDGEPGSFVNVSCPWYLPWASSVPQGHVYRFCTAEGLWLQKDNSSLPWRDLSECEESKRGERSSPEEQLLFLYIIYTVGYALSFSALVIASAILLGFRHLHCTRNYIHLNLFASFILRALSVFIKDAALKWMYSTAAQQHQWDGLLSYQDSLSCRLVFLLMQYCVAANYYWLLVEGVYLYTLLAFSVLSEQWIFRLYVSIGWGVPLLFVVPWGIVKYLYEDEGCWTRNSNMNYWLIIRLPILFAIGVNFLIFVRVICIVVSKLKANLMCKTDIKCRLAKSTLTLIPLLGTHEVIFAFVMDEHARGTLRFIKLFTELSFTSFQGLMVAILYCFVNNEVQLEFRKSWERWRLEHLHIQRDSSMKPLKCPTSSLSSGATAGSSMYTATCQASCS
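HEK293 cells stably co-expressing constitutively active GLP-1R and a cAMP-responsive luciferase reporter were seeded in DMEM with 10% Nu serum, given compounds after 12 h, and incubated 24 h at 37 deg C. Luminescence was then read.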
GLP-1R agonist = GLP-1 receptor (human) agonism. 0.007% of 380,000 active. AID 624172. Potency, µM (titrated, usually from 45.6 µM), without a hit: at the highest dose activation, actives largely listed as activators. HEK293 GLP-1R CRE-luciferase, luminescence, 4-6 h; cells express a hypersensitive GLP-1R form. P43220; note: % of control where 0% means no effect
HepG2 viability = counter-screen for TGF-b inhibitors: cytotoxicity in HepG2 cells; 0.76% of 410,000 active; HepG2 CAGA-GFP viability, ATP luminescence, 18 h; Potency, µM (titrated, usually from 46.1 µM), for inactives: top-dose activity change, negative = cytotoxicity, hits mostly cytotoxic; AID 588856
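CellTiter-Glo luminescence gave cytotoxicity after 18 hours at 37 degrees C. The cells were HepG2 CAGA-GFP in 1% FBS DMEM, stimulated with 500 pg/mL TGF-beta after compound addition. %Activity was normalised to no-cell wells (complete cell-killing) and DMSO (no toxicity), and curves were fitted and classified.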
* hit, by the source's call; i = inactive; ? = inconclusive; / = no result shown. A selection: hits, their analogues and other compounds. The true share with any hit is near 3.7%. Calls come from the whole dose curve; as a rule, active = well fitted curve in the direction sought with a large enough effect; inconclusive = small, poorly fitted or top-dose-only effect, or another doubt; inactive = no such curve, though single readings can be large; an effect the other way counts as inactive or inconclusive. Potency is the fitted concentration of half-maximal effect.

SMILES | ATXN2 expr inh | TGFb SMAD3 inh | S2 tox | GLP-1R inv ag | GLP-1R agonist | HepG2 viability
Cc1ccc(C)c(N2CCN(C(=O)C3CCN(C(=O)c4cc5sccc5n4C)CC3)CC2)c1 | / | 10µM* | / | ? | / | -18.5%
CC(=O)c1ccc(NC(=O)Cn2cc(S(=O)(=O)Cc3cccc(Cl)c3)c3ccccc32)cc1 | / | ? | / | 10µM* | / | -55.9%
COc1ccc(C(=O)NCCn2cc(SCC(=O)NCCc3ccc(OC)c(OC)c3)c3ccccc32)cc1 | -14.4% | -26.7% | ? | -2.2% | 1.1% | -11.0%
O=C(NC1CCNCC1)c1[nH]ncc1NC(=O)c1c(Cl)cccc1Cl | 0.385µM* | / | / | / | / | /
C=C[C@@H]1c2c(F)cccc2N(S(=O)(=O)c2ccc(C)cc2)[C@H](c2ccc(OC(C)=O)cc2)C1(C#N)C#N | ? | ? | 31.6µM* | -13.6% | -0.9% | -90.4%
O=C(c1cc(-c2ccccc2)nc2ccccc12)N1CCc2ccccc2C1 | 3.6% | -10.3% | ? | 11.2µM* | -12.2% | -4.0%
O=C(C#Cc1ccccc1)c1ccc([N+](=O)[O-])cc1 | ? | ? | / | -24.3% | 0.3% | 39.4%
Cc1cccc(C(=O)Nc2ccc(C(=O)/C=C/c3ccncc3)cc2)c1 | 1.3% | 11.2µM* | i | 27.4% | 8.9% | -52.0%
Cc1cnccc1/C=C/c1ccc(N)cc1 | / | 4.9% | / | / | / | -23.3%
CCOC(=O)CN(C)C(=O)c1cnn(-c2ncc3c(n2)-c2ccccc2CCC3)c1C | / | / | i | / | / | /
O=C(Cc1ccccc1)NCC(=O)OCC(=O)c1cccc2ccccc12 | / | 4.0% | / | / | / | -16.5%
C#CCOCCOCCOCCNc1nc(N2CCN(C(=O)CCCCCCCCCCNC(=O)Cn3cc(C[C@@H](C)O)nn3)CC2)nc(N2CCN(C(=O)CCCCCCCCCCNC(=O)[C@H](CCCCN)n3cc(CCCC(=O)O)nn3)CC2)n1 | -7.8% | -8.1% | i | -8.0% | 5.0% | -5.0%
O=C(N/N=C/c1cccc2cccnc12)c1ccccc1O | / | ? | 3.55µM* | ? | -5.4% | -15.6%
CCCOc1ccc(C(=O)Nc2ccc(S(=O)(=O)NC3=NCCCCC3)cc2)cc1 | -21.0% | 0.0% | i | ? | 10.8% | 0.316µM*
O=C(CCCc1ccccc1)Nc1cccc(C(=O)O)c1 | -21.7% | 9.8% | i | 2µM* | -8.5% | 8.6%
COc1ccc(OCC(=O)N/N=C/c2cccc3cccnc23)cc1 | ? | 3.2% | i | ? | 14.0% | -10.5%
CC(C)(C)n1nc(-c2ccc(F)cc2)c2c(N)ncnc21 | 0.8% | ? | i | 70.4% | 21.7% | 10.0%
O=C(O)C1C2C=CC(C2)C1C(=O)NCc1ccc(Cl)c(Cl)c1 (stereo not drawn) | -15.0% | -14.6% | i | 11.2µM* | 3.0% | -0.7%
CCN(CC)C(=O)N1CCN(/[N+]([O-])=N/Oc2ccc([N+](=O)[O-])cc2[N+](=O)[O-])CC1 | / | ? | / | / | / | -34.4%
COc1cc(/C=c2\[nH]c(=O)/c(=C/c3cc(OC)c(OC)c(OC)c3)[nH]c2=O)cc(OC)c1OC | / | 2.0% | / | / | / | 5.4%
Cc1cc(Cl)ccc1OCC(=O)N1CCOc2ccc(CN3C[C@@H](C)O[C@@H](C)C3)cc2C1 | / | / | i | / | / | /
CC(C)(C)OC(=O)NS(=O)(=O)Nc1ccccc1Br | / | 6.3% | / | / | / | 1.6%
Cc1cccc(NC(=O)c2cccc(Cn3cc(Br)c([N+](=O)[O-])n3)c2)c1C | -4.4% | -32.3% | i | 10µM* | 4.8% | 3.3%
COc1ccc(C(=O)/C=C2/C(=O)Nc3ccccc32)cc1OC | / | -2.3% | ? | -33.9% | -8.8% | -14.7%
O=S(=O)(NCc1ccccn1)c1cc(C(F)(F)F)ccc1Cl | 1.4% | 0.7% | i | -19.6% | -4.1% | -26.5%

Compound activity as filed in PubChem BioAssay.
